Results taken from the supplement of paper PMC13380429.

System: Vero E6 infected with SARS-CoV-2
Assay: inhibition of SARS-CoV-2 cytopathic effect; higher = more antiviral protection, active = above 15
Details: 48 h

Measured: inhibition of SARS-CoV-2 cytopathic effect

COC(=O)C1=CO[C@@H](O[C@@H]2O[C@H](CO)[C@@H](O)[C@H](O)[C@H]2O)[C@@H]2C(CO)=CC[C@H]12 [geniposide]
inactive: 1 nM -1.56% | 8.33 nM -1.45% | 100 nM -10.1% | 833.33 nM -17% | 10000 nM -18.6%

CCCCCC(C)N (stereo not given) [tuaminoheptane]
inactive: 1 nM 1.21% | 8.33 nM 1.95% | 100 nM 0.51% | 833.33 nM 3.02% | 10000 nM 1.11%

CC1(C)S[C@@H]2[C@H](NC(=O)[C@H](C(=O)O)c3ccsc3)C(=O)N2[C@H]1C(=O)O [ticarcillin]
inactive: 1 nM -0.59% | 8.33 nM -1.04% | 100 nM -1.79% | 833.33 nM 0.92% | 10000 nM -2.66%

CNC(=O)c1cccc(-c2ccc3c(N4CCOC[C@@H]4C)nc(N4CCOC[C@@H]4C)nc3n2)c1
inactive: 1 nM 0.89% | 8.33 nM -1.74% | 100 nM -1.86% | 833.33 nM 0.43% | 10000 nM -2.51%

CC1=CC[C@@H](C(C)(C)O)C[C@@H]1O [sobrepin]
inactive: 1 nM -10% | 8.33 nM -11.1% | 100 nM -11.4% | 833.33 nM -13.5% | 10000 nM -10.4%

C=CCC1(CC(C)C)C(=O)NC(=O)NC1=O [butalbital]
inactive: 1 nM -0.15% | 8.33 nM 4.37% | 100 nM 2.7% | 833.33 nM 1.69% | 10000 nM 1.37%

C[C@](O)(COc1ccc(C#N)cc1)C(=O)Nc1ccc(C#N)c(C(F)(F)F)c1 [ostarine]
inactive: 1 nM -0.2% | 8.33 nM -1.03% | 100 nM 1.02% | 833.33 nM -1.16% | 10000 nM 1.37%
